Assay outcomes: PubChem BioAssay, Broad Institute
In the library only some 2.2% were active in any assay of this set; here they are far more common.
LMP1 NFkB inh: Epstein-Barr LMP1 NF-kappaB reporter inhibition. 350,000 compounds, 0.69% hits. LMP1-induced NF-kappaB luciferase reporter cells, luminescence. inhibition, % at 12.5 µM; in the data active means inhibition above about 41%;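 further: 0% = neutral control wells and 100% = reference inhibitor control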
TRPM1 prom inh: inhibitors of MITF-driven TRPM1 promoter in melanoma cells | SK-MEL-5 TRPM1 promoter luciferase, 24 h | inhibition, % at 12.5 µM | 330,000 compounds, 0.83% hits;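 active means mean inhibition across replicates of 60% or more, whatever share of single replicates reaches that level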
PAX8 reporter: inhibitors of PAX8 transcriptional activity in RMG-I cells; 360,000 compounds, 1.2% hits; inhibition, % at 12.6 µM; RMG-I TPO-luciferase reporter, SteadyGlo, 24 h;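 active means mean replicate inhibition at least 60% with every replicate also reaching 60%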;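 further: luciferase light reporting Pax8 driven TPO promoter activity; plate controls were median of neutral control wells for no effect and mitoxantrone controls for full effect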
EWS-Fli inh: EWS/Fli transcriptional activity inhibition; A673 NR0B1-luciferase reporter, viability-normalised; inhibition, % at 12.6 µM; 350,000 compounds, 0.67% hits; AID 651661;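 active means mean inhibition of at least 50% after viability correction, with every replicate also passing that limit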;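 further: firefly luciferase signal divided by Alamar Blue viability fluorescence both relative to DMSO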
LGR2 antag: inhibitors of bursicon-induced Drosophila LGR2 receptor cAMP signaling; 380,000 compounds, 0.35% hits; inhibition, % at 9.99 µM; HEK293 LGR2, CRE-luciferase, bursicon-stimulated, 4 h;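 active means drop in luminescence signal, shown as inhibition above about 50% in the replicate tests, limit read from the data, passing the limit was not always enough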;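 further: agonist challenge used bursicon conditioned medium at about half maximal strength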
PGC1a acetyl inh: lowers PGC1a acetylation signal in U2OS cells; inhibition, % at 15.6 µM; AID 651687; 350,000 compounds, 0.17% hits; AlphaScreen anti-acetyl-lysine; with virally co-expressed GCN5 acetyltransferase;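 active means every replicate shows inhibition of at least 40%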;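 further: 0% = neutral control wells and 100% = positive control wells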
An asterisk follows results filed as active; ? = inconclusive; / = no result given.

SMILES	LMP1 NFkB inh	TRPM1 prom inh	PAX8 reporter	EWS-Fli inh	LGR2 antag	PGC1a acetyl inh
CC(C)(C)OC(=O)NCCCC[C@H](NC(=O)c1[nH]cnc1C(=O)Nc1ccc(CNC(=O)OC(C)(C)C)cc1)C(=O)OC(C)(C)C	/	/	110.0*	38.8	24.9	/
COc1ccc(S(=O)(=O)Nc2ccc3c(c2)C(=O)N([C@H](C)CO)C[C@@H](C)[C@H](CN(C)C)O3)cc1	/	/	-0.7	-4.8	0.7	-11.8
O=C1[C@@H]2[C@H](C(=O)N1C[C@@H](COCc1ccccc1)Oc1cccc3c1S(=O)(=O)N(CCc1ccc(F)cc1)C[C@H](COCc1ccccc1)O3)[C@@H]1C=C[C@H]2C1	/	/	26.0	10.9	7.1	/
C[C@@H]1CCCCO[C@@H](CN(C)Cc2ccc(Cl)c(Cl)c2)[C@@H](C)CN([C@@H](C)CO)C(=O)c2cc(NC(=O)Nc3ccc(F)cc3)ccc2O1	/	/	57.4	9.2	1.6	-3.5
CC(C)NC(=O)N(C)C[C@@H]1OCCCC[C@H](C)Oc2ccc(NS(=O)(=O)c3ccc(Cl)cc3)cc2C(=O)N([C@@H](C)CO)C[C@H]1C	/	/	-17.6	-11.5	-10.2	-0.4
CCN1CCN(CCNC(=O)c2ccc3c(c2)N(Cc2ccc(F)cc2)C(=O)/C(=C/c2ccccc2)S3)CC1	-61.3	91.7*	4.0	-12.8	24.4	-22.1
Cc1cccc(C)c1Nc1nnc(SCC(=O)c2ccc(Br)s2)s1	-5.4	0.1	-13.2	74.9*	10.9	/
CCCC#Cc1ccc([C@H]2[C@H](C#N)N(S(=O)(=O)c3cccc(F)c3)[C@H]2CO)cc1	/	/	54.7	8.9	1.8	-3.0
CN(C)S(=O)(=O)c1cccc(NC(=O)CSc2nc3c(cc2C#N)C(=O)CC(C)(C)C3)c1	-1.1	68.2*	?	27.6	28.8	/
C[C@H](CO)N1C[C@H](C)[C@@H](CN(C)C(=O)Nc2ccc(C(F)(F)F)cc2)OCCCC[C@H](C)Oc2ccc(N(C)C)cc2C1=O	/	/	50.9	2.3	36.5	11.2
COc1ccc(-c2ccc3c(c2)O[C@@H](CN(C)Cc2ccccc2C(=O)O)[C@H](C)CN([C@@H](C)CO)S3(=O)=O)cc1	/	/	/	-6.3	-25.6	6.5
C[C@@H](NC(=O)C[C@H]1C[C@@H]2c3cc(NC(=O)CN(C)C)ccc3O[C@@H]2[C@H](CO)O1)c1ccccc1	/	/	-20.0	0.0	11.4	-13.0
Cc1ccc(S(=O)(=O)NCc2ccc(C(=O)N3CCN(c4ccc([N+](=O)[O-])cc4)CC3)cc2)cc1	19.8	52.2	88.4*	20.7	25.4	1.5
Cc1ccc(-c2ccc([C@@H]3[C@H](CO)N4CCCCN(C(=O)c5ccc(F)cc5)C[C@@H]34)cc2)cc1	/	/	72.0*	3.0	7.7	-1.4
C[C@@H]1CN([C@@H](C)CO)C(=O)c2cc(NS(=O)(=O)c3cn(C)cn3)ccc2O[C@H]1CN(C)S(=O)(=O)c1cn(C)cn1	/	/	-47.2	1.7	-5.0	/
O=[N+]([O-])c1nn(-c2ccc3c(c2)OCCO3)n(O)c1=Nc1ccccc1	75.3*	85.5*	29.0	74.1*	22.3	/
CCCc1nc(SCC(=O)NCc2ccco2)c2c(=O)n(C)c(=O)n(C)c2n1	66.5*	-5.9	5.7	8.4	6.1	/
COc1ccc(S(=O)(=O)Nc2ccc3c(c2)CC(=O)N([C@H](C)CO)C[C@@H](C)[C@@H](CN(C)Cc2ccc(-c4ccccc4)cc2)O3)cc1	/	/	31.2	28.3	-10.8	-19.5
CCCN1C[C@H](C)[C@H](OC)CN(C)C(=O)c2cc(NC(=O)Nc3c(C)noc3C)ccc2OC[C@H]1C	/	/	-14.3	-5.6	5.9	-0.5
CC(C)c1ccc(OCC(=O)NNC(=O)c2cnccn2)cc1	54.9*	4.9	-0.1	5.4	-2.2	/
CN(C)CCCNC(=O)C[C@@H]1CC[C@H]2[C@@H](COc3ccc(NC(=O)C4CCC4)cc3C(=O)N2C)O1	/	/	-6.6	-14.0	-15.1	2.3
CO[C@@H]1CN(C)C(=O)c2cc(NS(C)(=O)=O)ccc2OC[C@H](C)N(C(=O)NC(C)C)C[C@H]1C	/	/	2.5	-1.2	8.6	1.8
O=C(O)/C=C/c1ccc([N+](=O)[O-])o1	-3.9	6.1	30.8	5.0	4.6	/
CCOC(=O)c1ccc(CC(=O)c2ccc(O)cc2O)o1	50.6*	49.4	/	/	/	-0.2
COc1ccccc1-c1cnc2c(c1)C(=O)N([C@H](C)CO)C[C@@H](C)[C@H](CN(C)C(=O)c1ccncc1)O2	/	/	/	-4.8	7.3	1.2
SMILES	LMP1 NFkB inh	TRPM1 prom inh	PAX8 reporter	EWS-Fli inh	LGR2 antag	PGC1a acetyl inh
COc1cccc2sc3cc(C#CC4(O)CCCCC4)ccc3c(=O)c12	-10.7	-64.1	-60.6	-40.3	98.1*	-1.5
CCCn1c2c(c(=N)c3c1CCC3)CCC2	-2.9	10.5	18.9	21.4	9.6	-8.5
COc1ccc(OCC(O)Cn2c(=N)n(Cc3ccccc3)c3ccccc32)cc1 (centres undefined)	-1.9	30.0	6.5	/	/	-0.3
Clc1cccc2c1Sc1ccccc1CC2N1CCNCC1 (centres undefined)	-10.5	29.1	30.2	/	1.6	/
CC(C)NC(=O)N(C)C[C@@H]1OCCCC[C@@H](C)Oc2ccc(NC(=O)CCC(F)(F)F)cc2C(=O)N([C@@H](C)CO)C[C@@H]1C	/	/	-3.3	/	-3.5	2.1
Cc1ccc(S(=O)(=O)N(C)C[C@H]2Oc3ccc(NS(=O)(=O)c4ccc(F)cc4)cc3CC(=O)N([C@H](C)CO)C[C@H]2C)cc1	/	/	103.6*	-16.4	4.8	7.2
c1ccc2c3c([nH]c2c1)C(C1CCCCC1)N(Cc1ncc[nH]1)CC3 (centres undefined)	72.9*	6.3	31.4	/	7.9	3.9
COc1ccc(C(NC(C)=O)c2ccc3cccnc3c2O)c(OC)c1 (centres undefined)	58.6*	62.7*	/	/	/	22.6
COC(=O)C1=C(C)N(Cc2cccc(C(F)(F)F)c2)C(=NCC2CC2)NC1c1cccc(C(F)(F)F)c1 (centres undefined)	/	/	89.4*	45.1	45.9	/
C=CCNC(=O)[C@H]1[C@@H]2C(=O)O[C@@H](c3ccccc3)[C@@H](c3ccccc3)N2[C@@H](c2ccccc2OCCO)[C@]12C(=O)N(C(=O)OCCOC)c1ccccc12	/	/	81.7*	8.4	/	/
Cc1cccc(Cn2ncc(Cl)c(Cl)c2=O)c1	-1.8	28.3	/	?	99.3*	-33.4
Cc1cc(C)nc(N/C(=N\S(=O)(=O)Cc2ccccc2)Nc2ccccc2Br)n1	54.6*	-5.3	10.9	/	19.7	/
Cc1cccc(N2CCN(C(=O)c3ccncc3)CC2)c1C	5.6	15.0	38.4	/	/	-9.9
COc1cccc(C#Cc2ccc([C@H]3[C@@H](CO)N(C(=O)C4CCCC4)[C@H]3C#N)cc2)c1	/	/	82.2*	2.4	3.4	-16.0
CC(C)(C)S(=O)N1Cc2cc(C(=O)NCCCN3CCOCC3)nc(-c3cccc(C#CCC4CCCC4)c3)c2[C@@H]1CCO (some centres undefined)	/	/	82.0*	21.2	5.4	-21.1
CN(C(=O)OC(C)(C)C)c1ccc(-c2nc3ccccc3s2)cc1	80.8*	94.4*	92.0*	87.8*	99.1*	/
COc1ccc(C(=O)/C(=C\c2ccco2)N2C=CC=CC2=C(C#N)C#N)cc1	10.2	95.6*	/	/	/	71.3*
